Source: PubChem BioAssay
Hits are enriched below; roughly 2.4% of the tested compounds scored in any of these assays.
M1 PAM – potentiates human M1 receptor response to acetylcholine | activation, % at 3 µM | CHO-K1 hM1, Fluo-8 calcium fluorescence, ACh EC20; 0% = ACh EC20, 100% = maximal ACh | actives 0.088% (n = 360,000) | P11229; in the data active = activation above about 19%, passing the limit was not always enough
Target sequence (P11229 whole entry, looked up): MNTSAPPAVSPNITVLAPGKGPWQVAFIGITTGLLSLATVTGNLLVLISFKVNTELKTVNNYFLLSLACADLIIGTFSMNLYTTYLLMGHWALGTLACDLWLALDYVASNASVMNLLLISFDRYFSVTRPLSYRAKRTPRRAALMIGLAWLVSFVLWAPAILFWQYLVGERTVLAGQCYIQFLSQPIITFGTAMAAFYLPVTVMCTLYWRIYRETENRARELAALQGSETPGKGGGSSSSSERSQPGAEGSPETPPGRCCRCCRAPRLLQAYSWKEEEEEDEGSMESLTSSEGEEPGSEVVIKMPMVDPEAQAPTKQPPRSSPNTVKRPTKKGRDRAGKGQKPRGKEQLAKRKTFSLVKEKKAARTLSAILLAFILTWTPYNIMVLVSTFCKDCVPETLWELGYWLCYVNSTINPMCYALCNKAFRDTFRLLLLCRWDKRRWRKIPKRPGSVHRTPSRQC
CHRM1 antagonist – blocks human M1 muscarinic receptor. P11229. CHO-K1 hM1, Fluo-8 calcium fluorescence, ACh EC80 antagonist. inhibition, % at 3 µM. actives 1.3% (n = 360,000);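 active = percent inhibition above its own plate's cutoff, namely the mean of that plate's compound wells plus 3 SD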;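 note: peak over basal fluorescence ratio during 140 s after agonist addition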
CHO-K1 Ca PAM – counter-screen for M1 PAMs: effect in parental CHO-K1 cells. ATP EC20, Fluo-8 calcium fluorescence; 0% at ATP EC20, 100% at ATP max. activation, % at 3 µM. actives 0.02% (n = 360,000). AID 602247;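 active = activation above the run cutoff, the mean activation of all test compounds plus 3 SD, cut at about 40% in these data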;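 note: peak over basal fluorescence ratio in a 140 s read after ATP addition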
M1 ag parental – counter-screen for M1 agonists: effect in parental CHO-K1 cells; Fluo-8 calcium fluorescence; scaled to maximal ATP response, vehicle zero; activation, % at 3 µM; actives 0.48% (n = 360,000); in the data active = activation above about 15%;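 note: untransfected CHO-K1 host cells lacking M1 receptor as counterscreen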
M1 ag – human M1 muscarinic receptor agonism. P11229. CHO-K1 hM1, Fluo-8 calcium fluorescence, agonist mode; 0% DMSO, 100% acetylcholine EC100. activation, % at 3 µM. actives 0.33% (n = 360,000). AID 588814;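 active = activation above the run's mean compound activation plus 3 SD, cut at about 16% in these data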;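 note: peak over basal fluorescence ratio within a 140 s kinetic read after compound addition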
CHO-K1 Ca antag – counter-screen for M1 antagonists: effect in parental CHO-K1 cells | ATP-induced calcium, Fluo-8 fluorescence | inhibition, % at 3 µM | actives 0.6% (n = 360,000) | AID 602250;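 active = inhibition above a per-plate cutoff, the plate's mean sample inhibition plus 3 SD, cut at about 24% in these data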
A number is an active result; - = inactive.

SMILES	M1 PAM	CHRM1 antagonist	CHO-K1 Ca PAM	M1 ag parental	M1 ag	CHO-K1 Ca antag
[O-]/C(=C(\C(=S)Nc1cccc2ccccc12)[n+]1ccccc1)c1ccc(Cl)s1	-	-	-	-	-	-
O=C(c1ccc(=O)n(Cc2ccccc2)n1)N1CCN(C/C=C/c2ccccc2)CC1	-	41	-	-	-	-
O=C(C[N+]1(CC#Cc2ccccc2)CCCCC1)c1ccc(Cl)cc1	-	52	-	-	-	-
CCOC(=O)[C@@H]1[C@H]2COc3cc(OC)ccc3[C@H]2N2C(=O)N(c3cccc(F)c3)C(=O)[C@]12C	-	-	-	-	-	-
c1ccc(C(c2ccccc2)c2noc(CN3CCN(C4CCCC4)CC3)n2)cc1	-	60	-	15	-	-
CCCc1ncc(C(O)(c2ccccc2)c2ccc(C)cc2)n1C (centres undefined)	-	95	-	-	-	-
O=[N+]([O-])c1ccccc1/C=C/CN1CCCCC1CO (centres undefined)	-	-	-	-	-	-
NS(=O)(=O)c1ccc(CNc2ncnc3sccc23)cc1	-	-	-	-	-	-
COc1ccc(CN(C)C(=O)c2cc(S(=O)(=O)N3CCCCCC3)ccc2OC)cc1OC	-	-	-	-	-	-
CCN1CCN(c2ccc(S(=O)(=O)N3CCCCC3)cc2NC(=O)c2sccc2C)CC1	-	-	-	-	-	-
O=C(CCn1cccc1)NCc1ccc2c(c1)OCO2	-	-	-	-	-	27
O=C(c1cc(Cl)cc(Cl)c1)N1CCC2CC1c1cc(N3CCCCC3)ccc12 (centres undefined)	-	69.7	-	-	-	-
CCOC(=O)N1CCN(C(=O)c2ccc(OCC)c(OCC)c2)CC1	-	-	-	-	-	37.3
NCCc1nnc(SCc2ccc(F)cc2)o1	-	-	-	-	-	-
Cc1cc(N2CCC(C)CC2)c(F)cc1[N+](=O)[O-]	-	-	-	-	-	-
COc1cc(C=NN2CCCCC2)cc(OC)c1OC	-	-	-	-	25	-
COc1cc(CC(=O)N(C)CC(=O)Nc2cc(C)ccc2C)cc(OC)c1OC	-	-	-	-	-	-
COc1ccc(C(C)=O)cc1CC(=O)Nc1ccccc1-c1ccccc1	-	-	-	-	-	-
COc1ccc2sc(N(CCN(C)C)C(=O)c3ccc4ccccc4c3)nc2c1	-	-	-	-	19.8	-
CN1CCCN=C1COC(=O)C(O)(c1ccccc1)C1CCCCC1 (centres undefined)	-	99	-	-	-	-
Cc1ccc(CN2CCC(CNC(=O)C3CCCN(c4ncnc5c4nc4n5CCCCC4)C3)CC2)cc1 (centres undefined)	-	97.3	-	-	-	-
CN(C)C(=O)/C(=C\c1ccc(-c2cccc([N+](=O)[O-])c2)o1)NC(=O)c1ccccc1	-	-	-	-	-	-
COc1cc2nc(C3CCC3)nc(N3CCN(c4ccccc4OC)CC3)c2cc1OC	-	66.2	-	-	-	-
Cn1c(N)c(C(=O)CSc2n[nH]c(N)n2)c(=O)n(C)c1=O	-	-	-	-	-	-
C=CC[C@H](CC(=O)NCCO)C(=O)NC[C@@H](OC(=O)[C@H](CC=C)CC(=O)OC(C)(C)C)c1ccccc1	-	-	-	-	-	-
SMILES	M1 PAM	CHRM1 antagonist	CHO-K1 Ca PAM	M1 ag parental	M1 ag	CHO-K1 Ca antag
CC1CC1C(=O)OCC(=O)NNC(=O)c1ccc([N+](=O)[O-])cc1 (centres undefined)	-	-	-	-	-	-
COc1cccc(CN(C)C(=O)c2cc(-c3ccc(OC)c(OC)c3)nc3ccccc23)c1	-	-	-	-	-	-
CC1=C(C)CS(=O)N(S(=O)(=O)c2ccccc2)C1 (centres undefined)	-	-	-	-	-	-
O=C(NC1CCN(Cc2ccccc2)CC1)C1CCCN(c2nnc(-n3cccc3)s2)C1 (centres undefined)	-	-	-	-	-	-
CC1(C)CC(=O)C=C(Nc2ccc(Cl)c(Br)c2)C1	-	-	-	-	-	-
Cc1cccc(OC(C)C(=O)OCC(=O)Nc2sccc2C(N)=O)c1 (centres undefined)	-	-	-	16	-	-
CC(C)(C)c1ccc(-c2cn(-c3ccc(Br)cc3)c3[n+]2CCCS3)cc1	-	79	-	-	-	-
CCOC(=O)c1ccc(Oc2nc(NC)nc(SC)n2)cc1	-	-	-	-	-	-
COc1ccc(N2CCN(C(=O)C(=O)c3c[nH]c4ccccc34)CC2)cc1	-	-	-	-	-	-
CCOc1ccc(S(=O)(=O)Nc2nc3ccc(OC)cc3s2)cc1	-	-	-	-	-	-
C=CCOc1ccc(/C=C\c2nc(O)c([N+](=O)[O-])c(=O)[nH]2)cc1OC	-	-	-	-	-	-
O=S1(=O)NC(=NCCc2ccccn2)c2ccccc21	-	-	-	-	-	-
CCOC(=O)C1CCC(CNCc2ccccc2C)CC1 (centres undefined)	-	53	-	-	-	-
C[C@H](NC(=O)[C@@H]1CSC2c3ccccc3C(=O)N21)C(=O)NC1CCCCC1 (some centres undefined)	-	-	-	-	-	-
N#Cc1nc(-c2ccc(Cl)cc2)oc1NCC1CCCO1 (centres undefined)	-	-	-	-	-	-
Cc1cccc(C)c1-n1nnnc1C(c1ccccc1)N1CCN(C/C=C/c2ccccc2)CC1 (centres undefined)	-	61	-	-	-	-
CCOc1ccc2nc(NS(=O)(=O)c3ccc4c(c3)n(C)c(=O)n4C)sc2c1	-	-	-	-	-	26
COC(=O)CSc1nnc2n(-c3ccc(OC)cc3)c(=O)c3c4c(sc3n12)CCCCC4	-	-	-	-	-	24
Cc1cc(NC(=O)CC(C)C)c(=O)n(Cc2ccccc2F)c1	-	-	-	-	-	-
O=C(NCc1ccc(F)cc1)C1CCCN(C(=O)Nc2ccc(F)cc2)C1 (centres undefined)	-	-	-	-	-	-
Cc1cccc(S(=O)(=O)NC(=O)C2(C)CCN2C(=O)Cc2cc(F)ccc2F)c1 (centres undefined)	-	102	-	-	-	-
Cc1cc([N+](=O)[O-])nn1CCCC(=O)Nc1c(C)n(C)n(-c2ccccc2)c1=O	-	31	-	-	-	-
Cc1ccc2c(c1)NC(=O)[C@@]1(C)[C@@H](c3ccccc3)[C@H]3COc4ccccc4[C@@H]3N1C2=O	-	-	-	-	-	-
Cc1cc(C(=O)CSc2nc3ccccc3[nH]2)c(C)n1CC1CCCO1 (centres undefined)	-	76	-	20	-	58
COc1ccccc1CNc1nc(NCc2ccccc2SC)c2sccc2n1	-	37	-	-	-	-
Cc1nc2c(OCc3cc(Cl)cc(Cl)c3)cccn2c1N(C)C(=O)CCC1CCCC1	-	38.0	-	-	-	-
